Screens as filed in PubChem BioAssay.
esBAF inh – blocks esBAF chromatin remodeling in mouse ES cells | Bmi1-luciferase knock-in reporter, 24 h; 100% = twice the neutral-well signal | reporter increase, % at 12.5 µM | 350,000 compounds, 2% hits | AID 602393; in the data active = activation above about 40%; inconclusive = no clear call, values can overlap the other calls;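 note: 0% = median of the plate's neutral control wells and 100% = double that signal; a rise in the Bmi1 reporter signal indicates esBAF inhibition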
SMARCA2 act – activators of SMARCA2 function. MG213 cells, MMTV-luciferase reporter, dexamethasone, overnight. activation, % at 9.1 µM. 370,000 compounds, 1% hits. AID 652017; in the data active = activation above about 7.8%;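 note: 0% = vehicle wells and 100% = reference activator wells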
Gli-Sufu antag – antagonists of Gli-Sufu signaling. Sufu-KO-LIGHT fibroblasts, Gli luciferase reporter luminescence. inhibition, % at 5 µM. 340,000 compounds, 0.74% hits;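 active = inhibition above about 55%, limit read from the data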;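 note: 0% = DMSO-treated cells and 100% = wells with medium but no cells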
697 NFkB inh – lowers PMA/ionomycin-induced NF-kB signal in 697 B cells. 697 B-cell NF-kB luciferase reporter, 16 h. inhibition, % at 4 µM. 330,000 compounds, 0.33% hits; in the data active = inhibition above about 35%
Jurkat NFkB inh – inhibitors of the PMA/ionomycin-induced NF-kB reporter in Jurkat cells. PMA/ionomycin-induced NF-kB luciferase reporter, luminescence. inhibition, % at 4 µM. 330,000 compounds, 0.53% hits. AID 435003; in the data active = inhibition above about 50%
SMARCA2 act conf – SMARCA2 activation, confirmation screen; shares compounds with SMARCA2 act; MG213 cells, MMTV-luciferase with dexamethasone, luminescence, overnight; MG213 cells expressing E1A, Rb sequestered; DMSO wells 0%, reference activator 100%; activation, % at 9.1 µM; 3,500 compounds, 30% hits; AID 652260;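 active = activation above its plate's cutoff, the mean activation of tested wells plus 3 SD, cut at about 7.9% in these data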
VP16 Luc act – activates GAL4-VP16 luciferase, flagging SMARCA2 activator hits | shares compounds with SMARCA2 act | HEK293 GAL4-VP16 pG5luc reporter, luciferase luminescence; scaled: DMSO wells 0%, SAHA wells 100% | activation, % at 9.1 µM | 3,500 compounds, 41% hits;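 active = activation above the solvent-only control well mean plus 3 SD, averaged across control plates, cut at about 5.2% in these data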
The depositor's hits bear a star; ? = inconclusive; · = no result shown. The list is not random: actives were taken first. Their share in the collection is about 3.3%.

SMILES | esBAF inh | SMARCA2 act | Gli-Sufu antag | 697 NFkB inh | Jurkat NFkB inh | SMARCA2 act conf | VP16 Luc act
CC(C)OCCCNC(=O)C1CCC(CNS(=O)(=O)c2ccc(Cl)cc2)CC1 (configuration not stated) | · | 14* | -14 | -2 | 7 | -4 | 1
NC(=O)CC1C(=O)N(c2ccccc2)C(=S)N1NC(=O)c1ccc(Br)cc1 (configuration not stated) | 12 | 7 | -14 | -24 | -35 | · | ·
COc1ccc(C(=O)NC(=S)NCC2CCCO2)cc1 (configuration not stated) | · | 11* | -21 | -10 | -7 | 2 | 4
COc1cc(Cl)nn(-c2ccccc2)c1=O | -5 | 11* | 3 | 9 | 11 | -1 | 2
Cc1ccc(S(=O)(=O)N(C)C[C@@H]2Oc3ccc(NC(=O)Cn4cnnn4)cc3C(=O)N([C@H](C)CO)C[C@H]2C)cc1 | 3 | · | · | · | · | · | ·
O=C(Nc1ccc2nc3n(c(=O)c2c1)CCCCC3)c1ccccn1 | -24 | 8.2* | -94 | -75 | -94 | 3 | 10*
COc1ccc(NC(=O)Nc2nc3ccccc3s2)cc1 | · | 5 | -86 | -123 | -96 | · | ·
Cc1sc2ccccc2[n+]1CC(=O)c1ccccc1 | 9 | · | 3 | -12 | -13 | · | ·
CCCC(C)NC(=O)CN(Cc1ccco1)S(=O)(=O)c1ccccc1 (configuration not stated) | 5 | 15* | 4 | -16 | -8 | -4 | -1
CCc1ccc(NC(=O)c2cc(C)on2)cc1 | 10 | 3 | -55 | -119 | -145 | · | ·
COc1ccc(-c2ccc(SCC(=O)NC3CCCCC3)nn2)cc1OC | ? | 8.5* | -39 | -15 | -19 | 11* | 5
C[C@H]1CN([C@@H](C)CO)C(=O)c2cc(-c3cncnc3)cnc2O[C@@H]1CN(C)C(=O)Nc1ccc2c(c1)OCO2 | 0 | · | · | · | · | · | ·
CN1[C@H](C(=O)NCCN2CCCCC2)[C@@H](CO)[C@@H]2Cn3c(ccc(-c4ccc(F)cc4)c3=O)[C@@H]21 | -4 | · | · | · | · | · | ·
O=C(NCCSc1ccccc1)c1ccccc1Cl | · | 8.7* | -81 | -77 | -82 | 8.7* | 8.8*
CO[C@@H]1CN(C)C(=O)c2ccc(NS(=O)(=O)c3ccccc3)cc2OC[C@H](C)N(Cc2nccs2)C[C@@H]1C | 1 | · | · | · | · | · | ·
C[C@H](CO)N1C[C@H](C)[C@H](CN(C)C(=O)Nc2ccc(F)cc2)Oc2ccc(NC(=O)Nc3cccc4ccccc34)cc2CC1=O | -6 | · | · | · | · | · | ·
CCOC(=O)Cn1nc(NC(=O)c2cc(OC)cc(OC)c2)cc1C | -2 | 2 | -14 | -16 | 8 | · | ·
C[C@H]1CN([C@@H](C)CO)C(=O)c2cc(NC(=O)c3ccncc3)ccc2O[C@@H]1CN(C)S(=O)(=O)c1cn(C)cn1 | 1 | · | · | · | · | · | ·
Cc1noc(C)c1NC(=O)N(C)C[C@H]1OCCCC[C@@H](C)Oc2ccc(NC(=O)C3CCCCC3)cc2C(=O)N([C@@H](C)CO)C[C@@H]1C | -5 | · | · | · | · | · | ·
COc1ccc(S(=O)(=O)N(C)C[C@H]2Oc3ccc(NC(=O)C4CCCCC4)cc3CC(=O)N([C@H](C)CO)C[C@H]2C)cc1 | 0 | · | · | · | · | · | ·
CNC[C@H]1Oc2cc(C#Cc3ccncc3)ccc2S(=O)(=O)N([C@H](C)CO)C[C@@H]1C | -4 | · | · | · | · | · | ·
CS(=O)(=O)c1ccc2nc(NC(=O)c3ccco3)sc2c1 | -6 | 9.9* | -66 | -103 | -56 | 11* | 12*
Cc1ccc(OCC(=O)OCC(=O)Nc2sccc2C(N)=O)cc1C | · | -5 | 3 | -32 | 9 | · | ·
Nc1cc(F)ccc1N1CCCCCC1 | 2 | -1 | -14 | -10 | -12 | · | ·
Cc1cc(F)ccc1-c1cc(C(=O)NCC2CCCCC2)[nH]n1 | 8 | 8.6* | · | · | · | -1 | 0
SMILES | esBAF inh | SMARCA2 act | Gli-Sufu antag | 697 NFkB inh | Jurkat NFkB inh | SMARCA2 act conf | VP16 Luc act
CC(C)(C)C(=O)COC(=O)c1cccc(NC(=O)c2ccco2)c1 | 18 | -2 | 1 | 3 | -17 | · | ·
C=CCN1C(=O)/C(=C/c2ccc(OC)cc2)S/C1=N/c1nccs1 | · | 10* | 0 | -5 | -13 | -1 | 1
CCSc1nc2c(cnn2-c2ccccc2)c(=O)n1N | · | 2 | -21 | -78 | -69 | · | ·
O=C(Nc1ccc(F)c(Cl)c1)c1cccnc1 | 10 | 1 | -14 | -21 | 6 | · | ·
CC=Cc1ccc2n(c1=O)C[C@@H]1[C@@H](CO)[C@H](C(=O)Nc3ccc(-c4ccccc4)cc3)N(C(C)=O)[C@H]21 (mixture of isomers) | 4 | · | · | · | · | · | ·
Cc1ccc(Cc2c(-c3ccc(Br)cc3)nc3cc(C)ccn23)cc1 | ? | 8.2* | · | · | · | 5 | 4
Cc1nn(C)c(C)c1CNC(=O)Nc1ccc(Cl)cc1 | 26 | 9.5* | -41 | -3 | -39 | 1 | 6.4*
O=C1C2C3C=CC(C4CC34)C2C(=O)N1/N=C/c1ccc([N+](=O)[O-])o1 (configuration not stated) | · | 9.3* | -4 | -61 | -4 | 10* | 2
CC(C)[C@H](CO)Nc1nc(NCc2ccc(S(N)(=O)=O)cc2)c2ncn(C(C)C)c2n1 | -1 | 10* | -10 | 0 | 24 | 7.9* | 0
Cn1cc([N+](=O)[O-])c(C(=O)Nc2ccc(-c3nc4ccccc4[nH]3)cc2)n1 | · | 9.8* | -38 | -58 | -97 | 11* | 7.6*
C[C@@H]1CN([C@@H](C)CO)C(=O)c2cc(NC(=O)CCC(F)(F)F)ccc2O[C@@H](C)CCCCO[C@@H]1CN(C)C(=O)c1ccccc1 | -6 | · | · | · | · | · | ·
COc1ccc(N)c2c1C(=O)c1ccccc1C2=O | · | 8.3* | -32 | · | · | 16* | 5
CCC(=O)N1C[C@@H](C)[C@H](OC)CN(C)C(=O)c2ccc(NC(=O)c3ccccc3)cc2OC[C@@H]1C | -2 | · | · | · | · | · | ·
CN(C)c1ccc(-c2noc(C3CCN(S(=O)(=O)c4cccc(C(=O)O)c4)CC3)n2)cc1 | 4 | 9.7* | 6 | 19 | -5 | 4 | -2
COc1cc(/C=N/n2cnnc2)ccc1OCc1ccccc1 | 21 | 8.1* | 22 | 11 | -27 | 5 | 0
COc1cc(NCc2ccccc2O)c2ncccc2c1 | 2 | -1 | 1 | -5 | 10 | · | ·
CCC(C(=O)NNC(=O)c1cnccn1)c1ccccc1 (configuration not stated) | · | 8.1* | 4 | -2 | -2 | 0 | 0
O=c1[nH]c(-c2ccccc2)nc2sc(-c3ccccc3)cc12 | · | 1 | -85 | -159 | 10 | · | ·
CCOc1ccc(NC(=O)c2ccc(-c3csc(C)n3)cc2)cc1 | 7 | -3 | 19 | -21 | 28 | · | ·
O=C(Oc1ccc(/C=N/NC(=O)c2ccccc2O)cc1)c1ccccc1 | 30 | 2 | 3 | -21 | -1 | · | ·
Cc1cccc(-c2cc(C(=O)NCc3ccccn3)c3ccccc3n2)c1 | · | -1 | -10 | -1 | 4 | · | ·
CC1CCCCN1S(=O)(=O)c1ccc(S(=O)(=O)N2CCCC2)cc1 (configuration not stated) | -8 | 8.9* | -21 | 0 | 2 | -2 | 0
